Screens (PubChem BioAssay)
Sampled rows, rich in hits. Any-hit rate of the full collection: about 2.2%.
CHRM4 agonist: agonists of human muscarinic M4 receptor (CHRM4) | activation, % at 3 µM | 360,000 tested, 0.14% active | CHO-K1 hM4/Gqi5, Fluo-8 calcium fluorescence; vehicle 0%, full acetylcholine response 100% | P08173;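 active = activation above the run mean over all test wells plus 3 SD, cut at about 32% in these data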;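 also: peak over basal fluorescence ratio per well then scaled between controls; 0% = DMSO wells and 100% = acetylcholine at EC100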
M4 antag: blocks acetylcholine activation of human M4 receptor. P08173. CHO-hM4 cells, ACh EC80, Fluo-8 calcium fluorescence. inhibition, % at 3 µM. 360,000 tested, 0.73% active. AID 624125;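 active = inhibition above its plate's cutoff, the mean inhibition of sample wells plus 3 SD, cut at about 27% in these data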;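 also: 0% = acetylcholine EC80 with DMSO and 100% = DMSO without agonist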
CHRM1 agonist: human M1 muscarinic receptor agonism. CHO-K1 hM1, Fluo-8 calcium fluorescence, agonist mode; 0% DMSO, 100% acetylcholine EC100. activation, % at 3 µM. 360,000 tested, 0.33% active. P11229. AID 588814;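 active = activation above the run's mean compound activation plus 3 SD, cut at about 16% in these data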;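 also: peak over basal fluorescence ratio within a 140 s kinetic read after compound addition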
Target sequence (P11229 whole entry, looked up): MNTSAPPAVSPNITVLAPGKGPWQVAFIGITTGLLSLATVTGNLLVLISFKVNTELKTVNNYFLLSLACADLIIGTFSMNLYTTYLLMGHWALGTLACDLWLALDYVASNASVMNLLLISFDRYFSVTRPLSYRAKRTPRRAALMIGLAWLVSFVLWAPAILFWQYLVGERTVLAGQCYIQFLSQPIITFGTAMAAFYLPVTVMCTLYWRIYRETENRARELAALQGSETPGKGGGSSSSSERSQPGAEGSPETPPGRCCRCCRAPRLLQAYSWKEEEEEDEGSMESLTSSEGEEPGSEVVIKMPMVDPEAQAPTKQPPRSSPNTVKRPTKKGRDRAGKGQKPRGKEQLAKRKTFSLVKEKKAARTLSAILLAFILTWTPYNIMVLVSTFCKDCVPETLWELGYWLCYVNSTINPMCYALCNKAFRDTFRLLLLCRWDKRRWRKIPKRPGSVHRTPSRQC
M1 PAM: potentiates human M1 receptor response to acetylcholine. P11229. CHO-K1 hM1, Fluo-8 calcium fluorescence, ACh EC20; 0% = ACh EC20, 100% = maximal ACh. activation, % at 3 µM. 360,000 tested, 0.088% active; in the data active = activation above about 19%, passing the limit was not always enough
CHRM1 antagonist: human CHRM1 antagonism; AID 588852; CHO-K1 hM1, Fluo-8 calcium fluorescence, ACh EC80 antagonist; P11229; 360,000 tested, 1.3% active; inhibition, % at 3 µM;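 active = percent inhibition above its own plate's cutoff, namely the mean of that plate's compound wells plus 3 SD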;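 also: peak over basal fluorescence ratio during 140 s after agonist addition; 0% = ACh EC80 plus DMSO and 100% = DMSO alone without agonist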
M4 PAM: potentiates acetylcholine response at human M4 receptor; P08173; CHO-K1 hM4/Gqi5, Fluo-8 calcium fluorescence, ACh EC20; 0% = ACh EC20, 100% = maximal ACh; activation, % at 3 µM; 360,000 tested, 0.4% active; AID 624126;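 active = activation above its plate's cutoff, the mean activation of sample wells plus 3 SD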
* hit, by the source's call.

SMILES	CHRM4 agonist	M4 antag	CHRM1 agonist	M1 PAM	CHRM1 antagonist	M4 PAM
CC(C)[C@H](NC(=O)OCc1ccccc1)C(=O)OCC(=O)NC1CCCCC1	0.5	-0.2	-5.0	-2.6	-13.5	0.7
CCNc1nc(NC(C)(C)C)nc(N2CCCCC2)n1	2.5	44.7*	-10.6	-27.9	85.7*	-21.3
CCNc1nc(NCC)nc(N(C#N)C(C)C)n1	0.5	4.8	8.7	16.9	-18.7	3.3
O=C(/C=C/c1ccc2c(c1)OCO2)Nc1ccc(Cl)cn1	0.5	2.6	-9.7	1.9	-9.3	-0.3
CC(NS(=O)(=O)OCC(Cl)(Cl)Cl)c1ccc(C(C)(C)C)cc1 (configuration not stated)	3.7	44.9*	-7.4	-11.5	16.3	-13.0
Cc1cc(C)c2c(n1)sc1c(N3CCN(C)CC3)ncnc12	1.4	17.3	-2.5	17.2	-15.7	24.9
CC(C)(C)NC(=O)C(c1ccncc1)N(C(=O)Cn1nnc(-c2ccc(F)cc2)n1)c1ccccc1F (configuration not stated)	0.7	2.5	-4.6	13.2	-13.6	-1.5
CCc1ccc(OC(C)C(=O)Nc2ccc(S(=O)(=O)Nc3nccs3)cc2)cc1 (configuration not stated)	19.2	0.6	16.8*	4.0	4.5	11.0
CN1CCCCC1CCN1c2ccccc2Sc2ccc(S(C)=O)cc21 (configuration not stated)	0.6	88.0*	-7.5	-25.3	99.3*	-18.0
CC(CN1CCOCC1)OC(=O)C(C)(c1ccccc1)c1ccccc1 (configuration not stated)	-0.2	-11.7	-6.7	-18.7	17.5	2.4
Cc1ccccc1CCN1CCCC(CN(C)CC(C)(C)C)C1 (configuration not stated)	0.1	-9.6	-5.7	5.8	-5.7	-5.2
Cc1ccc(S(=O)(=O)N2CCN(C)CC2)cc1C	0.1	1.4	-5.1	-2.2	-0.4	-4.0
COc1ccc(OCC(=O)Nc2ccc(N3CCOCC3)cc2)c([N+](=O)[O-])c1	1.7	0.4	-1.9	3.7	-1.9	-2.8
COc1ccc(CN2CCCC(CO)(Cc3ccc(F)cc3F)C2)cc1 (configuration not stated)	2.6	12.5	-8.5	-12.5	16.2	-7.9
COc1ccccc1Nc1nc(-c2cccc([N+](=O)[O-])c2)cs1	-0.6	-10.1	-6.3	1.9	-10.9	-2.1
NC(=O)C1CCN(c2ncc(C(F)(F)F)cc2Cl)CC1	0.1	-5.0	-10.1	-10.5	39.5*	11.9
CCNc1nc(NC(C)C)nc(OCCNS(=O)(=O)c2cc(C)ccc2C)n1	0.9	3.2	-3.5	-0.8	3.1	5.6
COc1ccc(C(=O)NCCNc2nc3ccc(C)cc3cc2C#N)cc1	-0.7	6.7	-3.0	-0.5	-12.3	-6.8
CC(C)(C)N(Cc1cc2ccccc2[nH]c1=O)C(=O)c1cccc([N+](=O)[O-])c1	0.2	14.9	-4.6	-21.1	57.2*	-30.4
CC(=O)Nc1cccc2ccc(O)cc12	0.3	-11.5	-0.1	6.6	-17.8	15.5*
CN(C)CCCN(Cc1ccccc1)C(=S)Nc1ccc(F)c(Cl)c1	10.9	10.1	-6.7	-21.4	38.3*	-12.2
COc1ccccc1N(C)S(=O)(=O)c1ccc(C(=O)Nc2cccc(S(=O)(=O)N3CCOCC3)c2)cc1	20.6	9.7	-4.0	-21.5	37.8*	-10.7
CCOc1ccc(CN2CCCC(CO)(Cc3ccc(F)cc3)C2)cc1 (configuration not stated)	4.4	15.3	-7.5	-21.6	40.0*	-16.7
COc1ccc(C(C(=O)NCC2CCCO2)N(Cc2cccs2)C(=O)c2snc(C(N)=O)c2N)cc1 (configuration not stated)	21.3	15.5	-0.6	-13.9	22.2*	-20.3
O=C(c1cccnc1)N1CCN(c2ccc(Cl)cc2)CC1	5.4	-6.6	-3.7	6.0	-10.2	29.6*
SMILES	CHRM4 agonist	M4 antag	CHRM1 agonist	M1 PAM	CHRM1 antagonist	M4 PAM
O=C1/C(=C/c2ccc(O)c(O)c2)SC(=S)N1Nc1ccccc1	17.5	9.2	12.9	-2.6	15.3	-10.0
Clc1ccc(-c2nc(/C=N/N3CCOCC3)c3ccccn23)cc1	0.6	-4.3	-5.9	3.7	-7.7	3.1
CCOc1ccc(C(=O)NCC(=O)NNC(=O)CN(C)S(=O)(=O)c2ccc(Cl)cc2)cc1	1.0	-20.4	-2.1	2.3	-5.6	2.3
CN(C)CCCN1c2ccc([N+](=O)[O-])cc2CCc2cc([N+](=O)[O-])ccc21	10.3	-7.3	-5.2	-2.0	5.9	4.8
CCN(CC)CCOCCOc1ccccc1F	0.0	-2.3	-8.5	4.0	-3.5	-1.4
CC1CCCCN1C(=O)COC(=O)c1ccc2c(c1)C(=O)N(Cc1ccco1)C2=O (configuration not stated)	5.3	-4.2	-4.8	5.1	-2.4	1.6
COc1ccc(NC(=O)C2CCN(S(=O)(=O)c3ccc4c(c3)NC(=O)C(C)S4)CC2)cc1 (configuration not stated)	12.2	2.9	-0.9	-12.6	23.1	-11.0
CC(C)Cc1ccc(C(C)C(=O)Nc2ccccc2O)cc1 (configuration not stated)	42.9*	38.2*	35.5*	-16.7	69.1*	-32.1
O=C(COC(=O)c1cccs1)Nc1cc(S(=O)(=O)N2CCOCC2)ccc1Cl	4.2	-5.4	-3.6	7.5	-10.0	0.4
CCOC(=O)c1c(C)[nH]c(C(=O)OCC(=O)Nc2ccc(Cl)cn2)c1C	1.0	-6.9	-0.8	8.1	-4.6	16.6
CSc1ccc(/C=N/NC(=O)CN2CCN(Cc3ccccc3Cl)CC2)cc1	2.4	-7.0	-7.4	4.9	-5.1	-8.9
O=C1NCCN1c1ccc(CN2CCN(C3CCCCC3)C(CCO)C2)cc1 (configuration not stated)	0.3	9.9	-8.0	-0.5	7.3	-9.1
CCOC(=O)C1CCC(CNCc2ccc(Cl)cc2)CC1 (configuration not stated)	2.5	41.9*	-9.8	-20.0	45.3*	-14.0
CC(C)(C)NC(=O)CCCSc1nc2ccccc2s1	7.8	-0.8	-3.2	-4.9	9.2	-3.6
Cc1ccc2c(CC(=O)NC3CCS(=O)(=O)C3)coc2c1C (configuration not stated)	2.0	13.3	-3.4	5.9	-0.8	17.6*
CCc1ccccc1OCCCCN1CCCCC1	1.2	14.1	-9.1	-21.7	35.8*	-14.0
